Screening results: PubChem BioAssay, several laboratories
A selection: hits, their analogues and other compounds. The true share with any hit is near 3.5%.
Mcl1 Bid PPI = Mcl-1/Bid binding inhibitors, primary screen, biochemical, TR-FRET, 1536-well; inhibition, % at 21.7 µM; TR-FRET Mcl-1/Bid-Dy647 peptide binding; hit rate 0.97% among 220,000;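 active means compounds that cut the binding signal by more than half at the single screening dose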;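 further: His-tagged Mcl-1 with europium anti-His antibody binding Bid BH3 peptide; 0% = Mcl-1 plus peptide wells and 100% = peptide-only wells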
Bim-Mcl-1 = inhibitors of Bim peptide binding to Mcl-1, primary screen, biochemical, bead-based flow cytometry, multiplex; Induced myeloid leukemia cell differentiation protein Mcl-1 (Homo sapiens), Q07820; Bim peptide-Mcl-1 binding; inhibition, % at 10 µM; hit rate 0.1% among 190,000; AID 1009, 2008; in the data active means inhibition above about 40%;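 further: 0% = no compound tracer wells and 100% = peptide blocker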
eIF4E-4G inh = eIF4E–eIF4G protein interaction inhibitors, primary screen, biochemical, uHTS, TR-FRET, eIF4GI fragment; Eukaryotic translation initiation factor 4E (Mus musculus) + Eukaryotic translation …; hit rate 0.37% among 220,000; AID 782, 2007; inhibition, % at 21.7 µM; TR-FRET eIF4E-eIF4GI(517-606) binding, 2 h;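 active means inhibition above about 30%, limit read from the data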;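 further: 0% = full FRET control wells and 100% = background wells lacking eIF4GI fragment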
14-3-3 Bad inh = inhibitors of 14-3-3 zeta/Bad binding, primary screen, biochemical, TR-FRET, bovine 14-3-3 zeta | 14-3-3 protein zeta/delta (Bos taurus), P63103 | TR-FRET 14-3-3zeta/Dy647-pBad peptide displacement, 1 h | inhibition, % at 21.7 µM | hit rate 0.71% among 220,000 | AID 781, 2007;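 active means inhibition above about 70%, limit read from the data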;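 further: 0% = full 14-3-3 plus peptide FRET controls and 100% = background without 14-3-3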
Mcl1-Noxa inh = Mcl-1/Noxa binding inhibitors, primary screen, biochemical, TR-FRET, 1536-well; Induced myeloid leukemia cell differentiation protein Mcl-1 (Homo sapiens), Q07820; TR-FRET Mcl-1/Noxa peptide binding, 2 h; inhibition, % at 21.7 µM; hit rate 1.5% among 220,000; AID 1022, 2008;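 active means compounds that cut the protein-peptide binding signal by more than 50% relative to plate controls in a single-dose test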;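 further: His-tagged Mcl-1 with rhodamine Noxa BH3 peptide and terbium anti-His antibody; 0% = Mcl-1 plus Noxa peptide wells and 100% = peptide-only wells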
Hck Nef HTS = inhibitors of Nef-activated human Hck kinase, primary screen, biochemical, Z-Lyte FRET, 384-well, Hck-YEEI; Tyrosine-protein kinase HCK (Homo sapiens), P08631; Recombinant Hck-YEEI plus Nef, Z-Lyte FRET kinase assay; inhibition, % at 20 µM; hit rate 0.68% among 220,000; AID 463187, 2010;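 active means Hck-Nef kinase inhibition above about 50%, limit read from the data; inactive means inhibition below that limit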;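 further: 0% = DMSO with Hck plus Nef and 100% = Hck alone without Nef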
Target sequence (P08631 whole entry, looked up): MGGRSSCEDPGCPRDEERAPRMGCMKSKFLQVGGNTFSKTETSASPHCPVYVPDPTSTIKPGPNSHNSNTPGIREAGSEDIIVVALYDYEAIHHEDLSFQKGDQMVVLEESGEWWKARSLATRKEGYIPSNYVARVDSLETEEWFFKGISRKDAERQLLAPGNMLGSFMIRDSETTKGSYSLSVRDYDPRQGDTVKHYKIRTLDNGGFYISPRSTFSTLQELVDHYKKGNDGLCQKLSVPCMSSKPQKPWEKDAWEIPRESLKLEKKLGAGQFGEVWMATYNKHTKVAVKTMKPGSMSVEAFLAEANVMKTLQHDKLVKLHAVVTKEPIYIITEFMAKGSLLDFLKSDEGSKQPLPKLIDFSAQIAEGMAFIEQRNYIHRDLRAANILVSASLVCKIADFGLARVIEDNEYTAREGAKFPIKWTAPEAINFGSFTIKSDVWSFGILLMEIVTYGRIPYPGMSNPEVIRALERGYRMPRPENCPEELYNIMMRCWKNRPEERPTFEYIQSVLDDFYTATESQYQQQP
Active calls of the source: *; . = not tested or not shown; [ ] = another dose, or the depositor's remark.

SMILES | Mcl1 Bid PPI | Bim-Mcl-1 | eIF4E-4G inh | 14-3-3 Bad inh | Mcl1-Noxa inh | Hck Nef HTS
C#CCOCCOCCOCCNc1nc(N2CCN(C(=O)[C@H]([C@@H](C)CC)n3cc([C@@H](N)CO)nn3)CC2)nc(N2CCN(C(=O)[C@H]([C@@H](C)CC)n3cc([C@@H](N)CC(C)C)nn3)CC2)n1 | 56* | -2 | 7 | 44 | 23 | -1
CCOc1ccc(CNc2ccc(N3CCCC3)cc2)cc1 | -29 | 6 | 9 | -18 | 66* | -8
CCn1c(C(C)NC(=O)c2cccs2)n[nH]c1=S (stereo unspecified) | -29 | -8 | -1 | -10 | 13 | 2
CCn1c(SCC(=O)Nc2nc3ccc(C)cc3s2)nc2c(c1=O)SC(C)C2 (stereo unspecified) | 56* | -1 | 1 | -2 | 29 | 1
O=C(N/N=C/c1cc(Cl)cc([N+](=O)[O-])c1O)c1cc(-c2ccccn2)nc2ccccc12 | -71 | . | 2 | 27 | 0 | 35
O=C(COC(=O)c1cc(=O)c2ccccc2o1)NC1CCCC1 | 1 | 1 | 1 | 2 | 9 | 11
Cc1ccc(CNc2nc3ccc(C)cc3n3cnnc23)cc1 | 10 | -3 | -1 | 25 | 20 | 3
O=C(c1cccn2c(=O)c3cc(Cl)ccc3nc12)N1CCN(Cc2ccc3c(c2)OCO3)CC1 | -9 | 0 | 46*[fluorescence artefact?] | 5 | 17 | 16
Cc1ccc(N2NC(=O)/C(=C/c3ccc(-c4ccc(Cl)c(C(=O)O)c4)o3)C2=O)cc1 | -33 | 0 | 11 | 4 | 32 | 25
C/C(=N/NC(=O)c1ccccn1)c1ccc(O)cc1 | 96* | . | 2 | -2 | 1 | 8
Cc1ccc2sc(NNC(=O)c3cc(=O)c4ccccc4o3)nc2c1C | -25 | 1 | 6 | -21 | 66* | -21
COc1ccc(OC)c(NC(=O)CC(NC(C)=O)c2ccccc2)c1 (stereo unspecified) | -12 | 0 | 1 | -12 | 12 | 21
Cc1ccc(/C=C\c2nccc3c2[nH]c2ccccc23)cc1 | -16 | 0 | 2 | 3 | 20 | 59*
COc1ccccc1-c1noc(-c2ccccc2)n1 | -20 | 0 | 87* | 4 | -15 | 1
C=CCn1c(SCC(=O)c2[nH]c(C)c(C(=O)OC)c2C)nc2scc(-c3ccc(OC)c(OC)c3)c2c1=O | 65* | -5 | 15 | 96* | 53* | 43
COc1cc(-c2nc3ccc4ccccc4c3c3c2CCC3)cc(OC)c1O | 0 | 0 | 4 | 0 | 47 | 11
COc1cc(CNC2CCCC2)cc(Br)c1OCC(=O)Nc1ccccc1C | -12 | -3 | -1 | -1 | 12 | 23
Cn1ncc(N=Cc2c(O)ccc3ccccc23)c1C(=O)Nc1cccc(Cl)c1 | 55* | 2 | 9 | 34 | 44 | 33
Cc1cc(N2CCOCC2)nc2cc(O)ccc12 | -18 | -6 | -5 | 80* | -1 | 3
C#CCOCCOCCOCCNc1nc(N2CCN(C(=O)[C@H](CCCCN)n3cc([C@@H](N)CC(C)C)nn3)CC2)nc(N2CCN(C(=O)[C@H](Cc3cc4ccccc4[nH]3)n3cc([C@@H](N)Cc4ccc(O)cc4)nn3)CC2)n1 | 60* | 1 | 3 | 30 | 37 | -2
O=C(Nc1ccccc1C(=O)O)c1cccc(F)c1 | . | . | . | . | . | 6
COc1ccc(C)cc1NC(=O)C1CCN(S(=O)(=O)c2cccc3cccnc23)CC1 | 4 | -5 | 0 | 9 | 7 | 11
Cc1cccc(NC(=O)c2ccc(S(=O)(=O)N3CCOCC3)cc2)n1 | -2 | -3 | 2 | -16 | 8 | 19
CCOC(=O)C1=C(Nc2ccc(OC)cc2)OCC1=O | -4 | . | 1 | -10 | -5 | 16
NC(=O)CCC(NS(=O)(=O)c1ccc(Cl)cc1)C(=O)NCc1ccccc1 (stereo unspecified) | -1 | -3 | -2 | 0 | 2 | 0
SMILES | Mcl1 Bid PPI | Bim-Mcl-1 | eIF4E-4G inh | 14-3-3 Bad inh | Mcl1-Noxa inh | Hck Nef HTS
Cc1oc(-c2ccc(Cl)cc2)nc1CN1CCC(C(=O)NCc2ccco2)CC1 | -13 | 0 | 64* | -16 | -19 | 1
CN(CC(=O)O/N=C(\N)c1ccc([N+](=O)[O-])cc1)S(=O)(=O)c1ccccc1 | 11 | 95* | -2 | 7 | 83* | 0
O=C(Cn1cc(SCc2ccc(Cl)cc2)c2ccccc21)N1CCOCC1 | 52* | -4 | 2 | -2 | 2 | 4
CCCN(CCC)CCCNC(=S)Nc1ccc2nc3n(c(=O)c2c1)CCCCC3 | -40 | -5 | -2 | -18 | 20 | 5
O=C1CC(c2ccccc2)Oc2cc(O)cc(O)c21 (stereo unspecified) | -59 | . | 96* | -4 | 8 | 34
O=C(NNC(=O)C12CC3CC(CC(C3)C1)C2)[C@@H]1C[C@H]1c1ccccc1 | -18 | -2 | -1 | -5 | -3 | 24
CC1=CC(=O)C=C(C)C1=NOc1ccc([N+](=O)[O-])cc1 | 35 | -2 | 26 | 74* | 22 | 18
O=C(CN1CCOCC1)n1c2ccccc2c2ccccc21 | -16 | -5 | 0 | 75* | -2 | 1
O=C(CSc1nc2ncc(Br)cc2[nH]1)c1cccc([N+](=O)[O-])c1 | -81 | -2 | -3 | -10 | 64* | 2
CCCC(=O)Nc1ccc(NC(=S)NC(=O)c2cccs2)cc1 | -34 | 0 | 3 | -13 | 21 | 20
C[C@H](NC(=O)OC(C)(C)C)C(=O)N/N=C/c1ccc2nccnc2c1 | -13 | . | 1 | 1 | -6 | 12
O=C(CCc1ccccc1)Nc1ccc(N2CCOCC2)c(Cl)c1 | -11 | 1 | -3 | -4 | -2 | 0
OCCNc1nc(Nc2ccccc2)nc(Nc2ccccc2)n1 | -1 | -1 | 8 | 2 | 92* | 0
Cc1ccc(/C=C2\Oc3c(ccc(O)c3CN3CCN(CCO)CC3)C2=O)cc1 | -10 | 0 | 0 | -8 | 7 | 0
O=C1OCCN1C(=O)[C@H]1[C@H](c2ccc(F)cc2)C(c2ccc(F)cc2)=NN1c1ccc(Br)cc1 | -6 | -2 | 8 | 2 | -98 | 3
COc1cccc(N=c2oc3c(C)ncc(CO)c3cc2C(=O)Nc2ccccc2OC)c1 | 49 | 3 | -53 | 91*[fluorescence artefact?] | -35 | 30
Cc1cccc(C(=O)NC2=NCCS2)c1 | -8 | -1 | -2 | -6 | 4 | 76*
CCCCC(CCC(=O)NNC(=O)Cc1ccccc1)C(=O)O (stereo unspecified) | 5 | 1 | -15 | 6 | 20 | -3
CC(Sc1ccc(Cl)cc1)C(=O)Nc1ccccc1-c1ccccc1 (stereo unspecified) | 3 | -2 | 8 | -19 | 71* | 4
CC(C)N(C(=O)CSc1nnnn1-c1ccc2c(c1)OCO2)C(C)C | 65* | -3 | 0 | -11 | -1 | 29
Cc1ccc(F)c([C@H]2C3C=CCC(c4ccccc4)C3C(=O)N2Cc2ccccc2)c1 (stereo partly specified) | -38 | . | -1 | -2 | 17 | 24
O=C(Nc1ccc(F)cc1)C1CCC(CNc2c(N3CCCCC3)c(=O)c2=O)CC1 (stereo unspecified) | -15 | . | -4 | 1 | -1 | 1
